Changes are numbered by the printed parent chain.
Tests used:
Test in all cases: yeast three-hybrid, YBZ-1, SC-Leu-His + 0.5 mM 3-AT, 4 days
Conditions in all cases: tags: N-Gal4 AD-HA kept; label: inside an RPR1-promoter hybrid RNA with tandem MS2 sites; ssRNA
[1] = target: PUM1 PUF domain R5-KAS (Homo sapiens, UniProt Q14671 828-1176, C1007K;R1008A;Q1011S)
Procedure, shortened: (§1)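 Repeat regions from input (SC-Leu) and selection (SC-Leu-His + 0.5 mM 3-AT) plates were PCR-amplified and Illumina-sequenced after four days of growth. The cells were strain YBZ-1 with a LexA–MS2 coat fusion and a HIS3 reporter, co-expressing Pumilio-1 PUF domain libraries and matching RNA elements from a centromeric plasmid. The interaction score is the log change in variant frequency from input to selection, taken in log2 with a pseudocount of 1 for absent variants.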

[2] = target: PUM1 PUF domain R3-ARA (Homo sapiens, UniProt Q14671 828-1176, C935A;Q939A)
Procedure, shortened: as §1

[3] = target: PUM1 PUF domain R8-VYK (Homo sapiens, UniProt Q14671 828-1176, N1122V;Q1126K)
Procedure, shortened: as §1

[4] = target: PUM1 PUF domain R4-SNL (Homo sapiens, UniProt Q14671 828-1176, N971S;H972N;Q975L)
Procedure, shortened: as §1

[5] = target: PUM1 PUF domain R4-EYM (Homo sapiens, UniProt Q14671 828-1176, N971E;H972Y;Q975M)
Procedure, shortened: as §1

[6] = target: T1, PUM1 PUF domain R6-CYV (Homo sapiens, UniProt Q14671 828-1176, N1043C;Q1047V)
T1 sequence: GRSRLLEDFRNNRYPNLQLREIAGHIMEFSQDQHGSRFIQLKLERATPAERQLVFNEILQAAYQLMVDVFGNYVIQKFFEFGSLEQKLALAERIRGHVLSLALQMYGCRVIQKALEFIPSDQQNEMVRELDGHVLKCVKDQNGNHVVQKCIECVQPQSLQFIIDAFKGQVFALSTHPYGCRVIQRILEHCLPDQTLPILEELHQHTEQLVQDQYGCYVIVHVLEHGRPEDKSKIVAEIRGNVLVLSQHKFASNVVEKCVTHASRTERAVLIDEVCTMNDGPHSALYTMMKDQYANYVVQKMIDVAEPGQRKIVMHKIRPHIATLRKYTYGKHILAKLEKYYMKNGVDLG
Procedure, shortened: as §1

[7] = target: T2, PUM1 PUF domain R6-GHS (Homo sapiens, UniProt Q14671 828-1176, N1043G;Y1044H;Q1047S)
T2 sequence: T1 sequence with C216G, Y217H, V220S
Procedure, shortened: as §1

[8] = target: PUM1 PUF domain R1-QVK (Homo sapiens, UniProt Q14671 828-1176, S863Q;R864V;Q867K)
Procedure, shortened: as §1

**Q.** With “GGCUAGAACUAGUGGAUCCCCCGGCGCCCGGCGGCUCGAGCCCGGGUAAGUGUUAAUAGUCUGCAUGCCGCCGGGCGCCAUGCCUGCAGGUCGACUCUAGAAAACAUG” as the sequence, how does the binding signal [1] read?
**A.** 5.33 log2 enrichment (interaction score)

**Q.** How did the binding signal [2] turn out when “GGCUAGAACUAGUGGAUCCCCCGGCGCCCGGCGGCUCGAGCCCGGGUAAGUGUAAUUAGUCUGCAUGCCGCCGGGCGCCAUGCCUGCAGGUCGACUCUAGAAAACAUG” was run?
**A.** 0.92 log2 enrichment (interaction score)

**Q.** Which binding signal [3] does the source give for “GGCUAGAACUAGUGGAUCCCCCGGCGCCCGGCGGCUCGAGCCCGGGUAAGCGUAAAUAGUCUGCAUGCCGCCGGGCGCCAUGCCUGCAGGUCGACUCUAGAAAACAUG” here?
**A.** 4.78 log2 enrichment (interaction score)

**Q.** With “GGCUAGAACUAGUGGAUCCCCCGGCGCCCGGCGGCUCGAGCCCGGGUAAGUGUACAUAGUCUGCAUGCCGCCGGGCGCCAUGCCUGCAGGUCGACUCUAGAAAACAUG” as the sequence, how does the binding signal [4] read?
**A.** 1.34 log2 enrichment (interaction score)

**Q.** And the binding signal [5]?
**A.** 2.59 log2 enrichment (interaction score)

**Q.** Which results are given for “GGCUAGAACUAGUGGAUCCCCCGGCGCCCGGCGGCUCGAGCCCGGGUAAGUGAAAAUAGUCUGCAUGCCGCCGGGCGCCAUGCCUGCAGGUCGACUCUAGAAAACAUG”?
**A.** binding signal [6]: 3.61 log2 enrichment (interaction score); binding signal [7]: 2.5 log2 enrichment (interaction score)

**Q.** With “GGCUAGAACUAGUGGAUCCCCCGGCGCCCGGCGGCUCGAGCCCGGGUAAGUGUAUAUAGUCUGCAUGCCGCCGGGCGCCAUGCCUGCAGGUCGACUCUAGAAAACAUG” as the sequence, how does the binding signal [4] read?
**A.** 4.22 log2 enrichment (interaction score)

**Q.** Which binding signal [8] does the source give for “GGCUAGAACUAGUGGAUCCCCCGGCGCCCGGCGGCUCGAGCCCGGGUAAGUGUAAAUCGUCUGCAUGCCGCCGGGCGCCAUGCCUGCAGGUCGACUCUAGAAAACAUG” here?
**A.** 2.91 log2 enrichment (interaction score)

**Q.** For “GGCUAGAACUAGUGGAUCCCCCGGCGCCCGGCGGCUCGAGCCCGGGUAAGUGUAAGUAGUCUGCAUGCCGCCGGGCGCCAUGCCUGCAGGUCGACUCUAGAAAACAUG”, which binding signal [2] is on record?
**A.** 1.03 log2 enrichment (interaction score)

— PMC8384837, “Expanding the binding specificity for RNA recognition by a PUF domain”
